# Measurements as given in PubChem BioAssay (NCI).
# This is part of a sample that, as a whole, favours compounds with a hit. Of some 83,000 tested, about 20% had one in any assay.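 Cell lines were cultured in 96-well plates, exposed to a single compound concentration, and assessed for percent growth 48 hours later.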 Unmarked numbers belong to inactive results. Active and inactive are the calls of the source. The calls were made as follows: active = growth percent below 10; inactive = the rest.
# Key:
# Experiment in all cases: NCI-60 one-dose screen, 48 h (100 = growth as untreated, 0 = no growth, -100 = all killed)
# Conditions in all cases: 10 µM
# K-562 leukemia = tested on: K-562 leukemia
# MALME-3M melanoma = tested on: MALME-3M melanoma
# MDA-MB-231 breast = tested on: MDA-MB-231 breast
# RXF 393 renal = tested on: RXF 393 renal
# SF-268 CNS = tested on: SF-268 CNS
# SF-295 CNS = tested on: SF-295 CNS
# SF-539 CNS = tested on: SF-539 CNS
# UACC-257 melanoma = tested on: UACC-257 melanoma
# M14 melanoma = tested on: M14 melanoma
# HCT-15 colon = tested on: HCT-15 colon
Compound,growth (K-562 leukemia),growth (MALME-3M melanoma),growth (MDA-MB-231 breast),growth (RXF 393 renal),growth (SF-268 CNS),growth (SF-295 CNS),growth (SF-539 CNS),growth (UACC-257 melanoma),growth (M14 melanoma),growth (HCT-15 colon)
CC(=O)[C@H]1CC[C@H]2[C@@H]3CCC4=CC(=O)C=C[C@]4(C)[C@H]3CC[C@]12C,76.6%,89.3%,100%,125%,102%,92.5%,87.9%,87.8%,107%,106%
CN(C)c1ccc(Cc2ccc(N(C)C)cc2Cl)c(Cl)c1,90.2%,91.9%,109%,93.2%,103%,116%,108%,110%,107%,–
O=C(Nc1cccc(-n2cc(-c3ccncc3)c(-c3ccc(O)c(Cl)c3)n2)c1)c1cccc(C(F)(F)F)c1,19.3%,24.6%,-58.9% (active),-12.4% (active),51.7%,7.62% (active),27.4%,33.3%,28.4%,–
C#Cc1ccc(-n2c(/C=C/c3ccc(Cl)c(F)c3)nc3ncccc3c2=O)cc1,-8.5% (active),-60.4% (active),-29.8% (active),-76.2% (active),-61.9% (active),-60.1% (active),1.03% (active),-65.1% (active),-9.7% (active),–
COc1ccc2c(c1OC)O/C(=C\c1ncc([N+](=O)[O-])n1C)C2=O,28.8%,-68.9% (active),-20.7% (active),-65.7% (active),-5.54% (active),55.3%,63.5%,-55.8% (active),-59.1% (active),–
COc1ccc(-c2nn(-c3cccc(NC(=O)c4cccc(C(F)(F)F)c4)c3)cc2-c2ccncc2)cc1Cl,14.8%,12.6%,9.03% (active),19.4%,37.5%,-10.7% (active),-39.6% (active),25.5%,7.66% (active),26.9%
COc1ccc(Cl)cc1C(=O)Nc1nc2ccc(Cl)cc2s1,86.8%,83.3%,70.9%,95%,83.2%,170%,86.4%,102%,95.1%,–
COc1ccc(C(=O)/C=C/c2cc(-c3cc(OC)c(OC)c(OC)c3)n[nH]2)cc1,5.85% (active),69%,38.5%,30.1%,31.2%,-23.8% (active),-25.6% (active),70.8%,54.6%,–
Cc1ccc(NC(=O)Nc2c(Cl)cccc2Cl)cn1,47.7%,109%,95.4%,77.3%,116%,117%,97.7%,99.6%,96.1%,100%
N#Cc1ncc(Br)c(NC2CCCCCC2)n1,97.1%,145%,98%,95.2%,111%,93.4%,99.5%,95%,114%,92.3%
O=C(c1cccs1)c1ccccc1Cc1ccccc1,98.2%,110%,88.6%,99.5%,115%,98.3%,112%,92.8%,118%,–
CSc1nc(=O)n(Cc2ccc(F)cc2)c(=O)n1Cc1ccc(C)cc1,91.1%,97.6%,103%,113%,96.6%,79.8%,108%,106%,99.7%,102%
O=S(=O)(NCCCNc1nccc(-c2c(-c3ccc(F)cc3)nc3sccn23)n1)c1ccc(F)cc1,13.5%,48.5%,73.3%,57.9%,45.4%,25.4%,78.1%,57.2%,44.4%,–
CC/C(C)=C(\C)C(=O)O,100%,99.7%,111%,110%,105%,94.7%,104%,91.7%,104%,–
c1ccc(CO[C@H]2CO[C@H]3[C@@H]2OC[C@H]3OCc2ccccc2)cc1,106%,144%,112%,119%,102%,95.3%,110%,108%,104%,–
O=C1Nc2ccc(Cl)cc2/C1=C\c1c(-c2ccc(Cl)cc2)nc2sc(C3CC3)nn12,76.1%,42%,43.7%,21.1%,34%,41.4%,8.81% (active),63.2%,74.2%,–
COc1ccc(-c2nn(-c3cccc(NC(=O)c4ccc(Cl)c(Cl)c4)c3)cc2-c2ccncc2)cc1Cl,36.3%,58.4%,78%,65.9%,89.8%,65%,72.2%,86.9%,75.6%,–
COc1ccc(-c2csc(NC(=O)CSc3nc(C)c(-c4ccccc4)n3Nc3ccccc3)n2)cc1,24.8%,60.4%,65.8%,63.9%,44.7%,-9.42% (active),72.7%,89.3%,50.4%,–
COc1cc(NC(=O)c2sc3nc4c(cc3c2N)C(O)CCC4)cc(OC)c1 (centres undefined),27.9%,77.6%,88.9%,90.4%,103%,87.5%,87.7%,89.2%,75.4%,–
CSC1=NCCCC1,104%,109%,123%,108%,109%,110%,111%,100%,108%,–
COc1ccccc1/C=C/C(=O)c1ccccc1,6.19% (active),90.8%,80.5%,92%,87.9%,101%,92%,94.3%,85.7%,–
CC(=O)N(C)c1ccc(Nc2ccc(Nc3ccc(N(C)C(C)=O)cc3)c3c2C(=O)c2ccccc2C3=O)cc1,55.8%,113%,49.3%,81.7%,76.5%,81.2%,76.3%,74.5%,86.1%,–
C[C@@H]1C=C2C(=O)O[C@@H]3CC[C@H](C1)[C@]23O,27.5%,93.2%,89%,9.76% (active),93.3%,114%,90.8%,46.8%,80.2%,62.5%
O=C(N/N=C/c1cc2ccccc2c2ccccc12)c1cc(O)c(O)c(O)c1,20.2%,49%,68.4%,75%,46.7%,88.8%,50%,75.3%,61%,–
Cc1nc2ccccc2c(N)c1-c1cc(C)c2c(C)nc3ccccc3c2n1,-36.1% (active),95.3%,-80.2% (active),-80.3% (active),-67.5% (active),85.2%,-71.9% (active),105%,39.3%,-90% (active)
O=S(=O)(Nc1ccccn1)c1ccc(N=Nc2ccc(O)c3ncccc23)cc1,6.51% (active),-19.8% (active),-2.1% (active),27.1%,25%,6.2% (active),10.8%,-23.5% (active),11.8%,14.5%
CC/C(=C(/c1ccc(OCCN(C)C)cc1)c1ccc(OC(=O)CCCCCCCCC(=O)c2c(C)[nH]c(/C=C3\N=C(c4ccc[nH]4)C=C3OC)c2C)cc1)c1ccccc1,33.5%,68.1%,11.2%,69.1%,71.7%,89%,83.4%,90.5%,38.6%,–
N#Cc1ncc(-c2ccc(C(F)(F)F)cc2)c(NCc2cc(C(F)(F)F)cc(C(F)(F)F)c2)n1,16.1%,10.1%,39.4%,35.8%,56.8%,4.36% (active),66.4%,28.7%,40%,–
O=C1/C(=C/c2ccc([N+](=O)[O-])s2)Oc2ccccc21,-14.5% (active),-60.9% (active),-70.3% (active),-81.1% (active),-54.2% (active),-37.4% (active),-77% (active),-54.6% (active),-40.9% (active),–
